p53 reactivator – mutant p53 re-activation in reporter cells; H1299 p53-A138V BP100-luciferase reporter, luminescence, 24 h; Potency, µM (top dose mostly 92.2 µM), without a hit: at the highest dose activity change, positive = activation, most hits filed as activators; hit rate 0.063% among 320,000; AID 504706; active = well fitted activation curve with a large enough effect; inconclusive = small, poorly fitted or top-dose-only effect; inactive = no such curve, though single readings can be large or run the other way; also: potency is read from the fitted curve at half-maximal effect; % of control where 0% means no effect; nearly all actives have a fitted effect of over 45% in size
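p53-null H1299 cells stably carrying temperature-sensitive p53-A138V and a BP100-luciferase reporter were pinned with compounds (4-point, 1:5 series) and held 24 hrs at 37 deg C. Luminescence was read 10 min after detection reagent.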
Menin MLL FP FL – menin-MLL binding inhibition, fluorescein peptide; FP activity change, % at 61.4 µM; AID 1766; 290,000 tested, under 10 active; Fluorescence polarization, fluorescein-MLL peptide displacement from menin; active = well fitted curve in the direction sought with a large enough effect in the polarisation, not every such curve was filed as active; inconclusive = small, poorly fitted or top-dose-only effect, or effect the other way, or a change in a side signal; inactive = no such curve, though single readings can be large or run the other way; the % refers to the polarisation; also: % of control where 0% means no effect
Menin-MLL TR inh – inhibitors of human menin-MLL interaction, mutant MLL peptide; O00255; Menin + Texas Red MLL mutant peptide, fluorescence polarization; Potency, µM (top dose mostly 61.6 µM), for inactives: at the highest dose FP activity change, negative = inhibition, usual class: inhibitors; hit rate 0.23% among 270,000; active = well fitted inhibition curve with a large enough effect in the polarisation, with a control signal flat, not every such curve was filed as active; inconclusive = small, poorly fitted or top-dose-only effect, or effect the other way, or a change in a side signal; inactive = no such curve, though single readings can be large or run the other way; the % refers to the polarisation; also: potency is read from the fitted curve at half-maximal effect; % of control where 0% means no effect
Target sequence (O00255 whole entry, looked up): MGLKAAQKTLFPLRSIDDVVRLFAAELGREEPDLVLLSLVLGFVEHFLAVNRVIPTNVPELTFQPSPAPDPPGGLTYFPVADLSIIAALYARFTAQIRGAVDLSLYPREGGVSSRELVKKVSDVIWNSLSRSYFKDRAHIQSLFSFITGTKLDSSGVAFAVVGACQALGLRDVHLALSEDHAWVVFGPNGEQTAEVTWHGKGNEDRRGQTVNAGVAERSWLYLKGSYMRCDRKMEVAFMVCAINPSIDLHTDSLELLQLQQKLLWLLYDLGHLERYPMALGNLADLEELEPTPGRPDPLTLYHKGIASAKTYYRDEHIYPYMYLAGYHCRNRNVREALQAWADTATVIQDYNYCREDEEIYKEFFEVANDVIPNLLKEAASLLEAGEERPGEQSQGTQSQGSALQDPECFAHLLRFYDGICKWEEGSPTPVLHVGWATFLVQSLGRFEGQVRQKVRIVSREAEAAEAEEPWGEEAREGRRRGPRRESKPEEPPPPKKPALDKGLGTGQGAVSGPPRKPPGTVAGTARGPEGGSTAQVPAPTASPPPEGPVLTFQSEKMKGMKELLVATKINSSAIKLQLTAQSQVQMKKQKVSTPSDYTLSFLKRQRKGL
ClpP mod – qHTS Assay for Activators of ClpP. ATP-dependent Clp protease proteolytic subunit (Bacillus subtilis (strain 168)), P80244. purified B. subtilis ClpP, FRET peptide cleavage, 20 min. hit rate 1.9% among 340,000. Potency, µM (doses to about 57.5 µM), for inactives: at the highest dose activity change, negative = active; active = well fitted falling curve with a large enough effect; inconclusive = small, poorly fitted or top-dose-only effect; inactive = no such curve, though single readings can be large or run the other way; also: potency is read from the fitted curve at half-maximal effect; the source files actives as falling curves though it sought activators and does not explain the sign; nearly all actives have a fitted effect of over 65% in size
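ClpP 10 microg/mL final, pH 8 Tris/KCl buffer with BSA, glycerol, Tween-20; compound pinned in; FRET-FV substrate; RT 20 min; Ex320/Em430; ΔFRET vs ADEP 5.8 microM, DMSO, no enzyme.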
MLL CXXC-DNA inh – blocks binding of human MLL CXXC domain to DNA; Q03164; MLL-CXXC / FITC-HOXA9 DNA fluorescence polarization; Potency, µM (titrated, usually from 115 µM), for inactives: at the highest dose activity change, negative = inhibition, hits mostly inhibitors; hit rate 0.037% among 290,000; active = well fitted inhibition curve with a large enough effect in the polarisation, with a control signal flat, not every such curve was filed as active; inconclusive = small, poorly fitted or top-dose-only effect, or effect the other way, or a change in a side signal; inactive = no such curve, though single readings can be large or run the other way; the % refers to the polarisation; also: potency is read from the fitted curve at half-maximal effect
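Steps: dispense CXXC domain solution (7 uM) → pin compounds or unlabeled HOX-A9 DNA control → 5 min ambient → add FLSN-HOX-A9 solution (50 nM) → spin → 30 min ambient → fluorescence polarization. Tris pH 7.5/NaCl/DTT/BSA buffer.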
* = called active by the depositor; ? = inconclusive; . = not tested or not shown. The sample as a whole holds a higher share of hits than the screen did.

SMILES	p53 reactivator	Menin MLL FP FL	Menin-MLL TR inh	ClpP mod	MLL CXXC-DNA inh
N#Cc1cc2c(nc1SCC(=O)Nc1cc(Cl)ccc1Cl)C1CCN2CC1	45µM*	1	-15%	32%	4%
CCCOC(=O)c1c(N)n(Cc2cccs2)c2nc3ccccc3nc12	-6%	-5	16%	?	12%
O=C(N1CCCCCC1)N1CC1	.	.	.	-1%	.
Cc1cc(OCC(=O)N[C@@H](Cc2ccccc2)C(=O)O)c2c3c(c(=O)oc2c1)CCCC3	11%	-1	4%	5%	-26%
O=c1[nH]c(=S)[nH]c(O)c1/C=C1/C=c2ccccc2=N1	3%	9	60%	.	?
COc1ccc(C(CC(=O)N2CCC3(CC2)OCCO3)NS(=O)(=O)c2ccc(F)cc2)cc1 (stereo not drawn)	-9%	-2	0%	22µM*	-4%
CC(C)OC(=O)c1c(N)n(CC2CCCO2)c2nc3ccccc3nc12 (stereo not drawn)	5%	1	-16%	-8%	25%
O=C(O)c1cc(Oc2ccc([N+](=O)[O-])cc2)cc(Oc2ccc([N+](=O)[O-])cc2)c1	.	5	?	.	.
CC(=O)N1CCN(c2ccc(OCC3CO[C@@](Cn4ccnc4)(c4ccc(Cl)cc4Cl)O3)cc2)CC1 (stereo partly drawn)	.	-1	-18%	.	.
CC(=O)NCC(N)C(=O)c1ccc(Cl)c(Cl)c1 (stereo not drawn)	.	.	.	1%	.
c1ccc2c(CN3CCCCCCC3)c[nH]c2c1	-41%	3	9%	28µM*	14%
O=C(c1ccc(Cl)cc1)N1CCC2(CC1)OCCO2	-8%	-5	4%	-1%	0%
O=C(N/N=C/c1c(O)n(Cc2ccc(F)cc2)c(=O)[nH]c1=O)c1ccccc1O	25%	12	?	-24%	4%
CCN(CC)CCSc1nc2ccccc2c(=O)n1-c1ccc(Cl)cc1	.	.	.	1%	.
CCCCn1c(N)c(C(=O)NCc2cccs2)c2nc3ccccc3nc21	-8%	5	?	25µM*	10%
C[C@]12O[C@H](C[C@]1(O)CO)n1c3ccccc3c3c4c(c5c6ccccc6n2c5c31)CNC4=O	.	3	?	.	-4%
CCOC(=O)c1c(NC(=O)c2c(N)n(CCCOC)c3nc4ccccc4nc23)sc2c1CCCC2	-3%	?	?	-10%	10%
Cc1cccc2c1=NC(=O)/C(=C/c1c(O)[nH]c(=O)[nH]c1=O)C=2	4%	3	8%	13µM*	0%
CCCC(Cn1cncn1)c1ccc(Cl)cc1Cl (stereo not drawn)	.	2	10%	.	.
Cc1cnc(NC(=O)CN2CCCCC2)s1	.	-1	1%	14µM*	-1%
Cc1ccc(Cn2cccc(C(=O)Nc3nc4ccc(C)cc4s3)c2=O)cc1	.	.	.	-1%	.
O=C(N/N=C/c1c(O)n(Cc2ccccc2)c(=O)[nH]c1=O)c1ccccc1O	32µM*	9	?	?	-14%
CN1CCCC1c1ccc(=O)[nH]c1 (stereo not drawn)	.	.	.	32µM*	.
CC(=O)Nc1ccc(S(=O)(=O)N(C)CCOCc2ccccc2)cc1	1%	5	-2%	22µM*	2%
CCCCOCCCn1c(N)c(C(=O)OCCOC)c2nc3ccccc3nc21	19%	8	28µM*	2%	28%
SMILES	p53 reactivator	Menin MLL FP FL	Menin-MLL TR inh	ClpP mod	MLL CXXC-DNA inh
Cc1cc(OCC(=O)OC(C)C)c2c3c(c(=O)oc2c1)CCCC3	10%	1	?	35µM*	2%
CN1C(=O)C(=Cc2ccc(OCC(=O)Nc3ccccc3)cc2)C(=O)N(C)C1=O	?	.	.	16µM*	0%
Cc1cc(OCC(=O)NC2CCS(=O)(=O)C2)c2c3c(c(=O)oc2c1)CCC3 (stereo not drawn)	-2%	1	-6%	3.2µM*	0%
COCCCn1c(N)c(C(=O)NCCC(C)C)c2nc3ccccc3nc21	-3%	4	-15%	32µM*	-12%
COC(=O)C(C)Oc1cc(C)cc2oc(=O)c3c(c12)CCCC3 (stereo not drawn)	.	0	-20%	25µM*	-13%
Cc1cccc(N2C(=O)/C(=C/N3CCN(C(=O)c4ccco4)CC3)C(=O)NC2=S)c1	-3%	12	2%	16µM*	8%
CCCCCCCCCCCCOCCOCCOCCOCCOCCOCCOCCOCCOCCO	.	-1	?	.	3%
CCOC(=O)C(C)Oc1cc(C)cc2oc(=O)c3c(c12)CCCC3 (stereo not drawn)	-6%	4	-15%	16µM*	0%
COCCCNC(=O)c1c(NC(=O)c2ccccc2)n(Cc2ccccc2)c2nc3ccccc3nc12	.	.	.	32µM*	.
Cc1cc(/C=C/c2ccnc3ccccc23)ccc1N(CCCl)CCCl	.	.	.	0%	.
CCOC(=O)CC(SP1(=S)OCC2(CCCCC2)CO1)C(=O)OCC (stereo not drawn)	.	.	.	28µM*	.
CC(C)OCCCNC(=O)c1c(N)n(CC2CCCO2)c2nc3ccccc3nc12 (stereo not drawn)	-14%	9	-6%	14µM*	-4%
Cc1ccc(N2C(=O)/C(=C/N3CCN(C(=O)c4ccco4)CC3)C(=O)NC2=S)cc1C	0%	22	-11%	-4%	-20%
COc1ccc(CCN)cc1O	.	-2	?	0%	9%
CCOP(=O)(OCC)c1ccc(OP(=O)(c2cccc([N+](=O)[O-])c2)c2cccc([N+](=O)[O-])c2)cc1	-1%	3	.	35µM*	-3%
CCC1(CC)CCNC1=O	.	7	0%	.	.
NCCc1cc(O)c(O)cc1O	.	?	40µM*	-1%	6%
CC1=C2C(=O)C3C(CC=C4C[C@@H](O)CC[C@@]43C)[C@@H]2CC[C@]12O[C@@H]1C[C@H](C)CN[C@H]1C2C (stereo partly drawn)	.	0	0%	.	.
O=C(c1cc2c(s1)-c1ccccc1OC2)N1CCC2(CC1)OCCO2	?	1	?	28µM*	4%
CCCCCn1c(N)c(C(=O)NCc2cccs2)c2nc3ccccc3nc21	-8%	1	35%	28µM*	-5%
CC(=O)N1CCC2(CC1)CC(=O)c1cc(OCC(=O)N3CCN(C)CC3)ccc1O2	-4%	7	24%	20µM*	?
CN1C[C@@H](CO)C=C2c3cccc4[nH]cc(c34)CC21 (stereo partly drawn)	.	?	1%	.	.
COc1ccc(CCN2CCCC(CN(C)C(=O)c3cc(C)oc3C)C2)cc1 (stereo not drawn)	35µM*	-4	?	-1%	?
ClCCN(CCCl)c1ccc(/C=C/c2ccnc3ccccc23)cc1	.	.	.	-5%	.

Screens (PubChem)
